Bioassay records as filed in PubChem.
This excerpt belongs to a sample that is enriched for hits.
ALR inh – inhibitors of human sulfhydryl oxidase ALR; purified ALR, DTT oxidation, H2O2 HRP-luminol luminescence; 290,000 tested, 3.8% active; inhibition, % (concentration not given with the values); P55789; AID 485317;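 active = mean replicate inhibition above about 79%, with every replicate also reaching it, limit read from the data; inconclusive = only one of the two criteria met; inactive = mean below limit and not every replicate reaching it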
HDAC3 inhib – human HDAC3 inhibition. 320,000 tested, 0.15% active. recombinant HDAC3, fluorogenic peptide/trypsin coupled, fluorescence. inhibition, % at 8.3 µM. O15379. AID 2718; in the data active = inhibition above about 26%, passing the limit was not always enough; inconclusive = no clear call, values can overlap the other calls
Target sequence (O15379 whole entry, looked up): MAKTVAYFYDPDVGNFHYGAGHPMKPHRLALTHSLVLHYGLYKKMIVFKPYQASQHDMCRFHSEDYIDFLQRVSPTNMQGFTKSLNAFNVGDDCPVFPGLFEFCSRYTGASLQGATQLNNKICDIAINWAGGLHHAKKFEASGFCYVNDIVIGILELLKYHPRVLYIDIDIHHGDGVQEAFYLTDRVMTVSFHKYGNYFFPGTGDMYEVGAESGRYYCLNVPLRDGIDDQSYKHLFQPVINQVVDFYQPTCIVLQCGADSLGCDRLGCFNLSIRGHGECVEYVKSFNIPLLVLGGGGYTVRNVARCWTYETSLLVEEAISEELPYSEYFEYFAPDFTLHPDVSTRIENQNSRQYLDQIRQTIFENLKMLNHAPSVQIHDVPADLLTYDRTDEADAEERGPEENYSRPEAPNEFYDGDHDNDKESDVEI
GC-B act – GC-B (human) receptor activation. activation, % at 10 µM. P20594. HEK293-GC-B cells, CNP EC30, cGMP TR-FRET; 0% at EC30 CNP, 100% saturating CNP. 370,000 tested, 0.11% active;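 active = activation at 10 µM reaching about 35% in either raw or pattern-adjusted values, limit read from the data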
GC-A act – GC-A (human) enzyme activation | HEK293 GC-A cells, cGMP TR-FRET, EC30 ANP; 0% at EC30 ANP, 100% saturating ANP | activation, % at 10 µM | 370,000 tested, 0.14% active; in the data active = activation above about 40%
Numbers without * were called inactive.

Screening COc1cc(-c2ccccc2)[nH]c(=S)n1 returned ALR inh -3, HDAC3 inhib 1, GC-B act 2 and GC-A act -1.
`O=C(O)c1ccc(N/N=C/C=C/c2ccccc2)cc1` gave ALR inh 92*, HDAC3 inhib 4, GC-B act 0 and GC-A act 0.
CC/C(=N\NC(=O)CCC(=O)NCc1ccccc1)c1ccc(O)cc1 was read as ALR inh 99*, HDAC3 inhib 1, GC-B act -6 and GC-A act -1.
Screening COc1ccc(/C=N\Nc2ccc([N+](=O)[O-])cc2[N+](=O)[O-])c(C(=O)O)c1OC returned ALR inh 98*, HDAC3 inhib 5, GC-B act 0 and GC-A act 5.
`CC1(C)CC(=O)C=C(c2cccc(Cl)c2O)C1` gave ALR inh 96*, HDAC3 inhib -2, GC-B act -2 and GC-A act 0.
O=C(CN1CCN(c2ccccc2O)CC1)NCCCc1ccccc1 was read as ALR inh 99*, HDAC3 inhib 4, GC-B act 2 and GC-A act 0.
Screening CC1(C(=O)NCc2ccccc2Br)CCN1C(=O)C1(c2ccc(Cl)cc2)CC1 (centres undefined) returned GC-B act -5 and GC-A act -1.
Screening COc1ccccc1NC(=O)CSc1nnc(-c2ccccn2)n1Cc1ccco1 returned ALR inh 97*, HDAC3 inhib 0, GC-B act -5 and GC-A act -7.
For COc1ccccc1C(=O)NCCC(=O)N(C)CC(=O)Nc1ccc(N2CCOCC2)cc1 the results were ALR inh 99*, HDAC3 inhib 0, GC-B act 9 and GC-A act 1.
For Cc1cc2c(cc(C(=O)O)n2C)s1 the results were ALR inh 79*, HDAC3 inhib 12, GC-B act 3 and GC-A act -1.
Screening Cc1cccc(-c2nc(CS(=O)CC(=O)N3CCc4ccccc4C3)c(C)o2)c1 (centres undefined) returned HDAC3 inhib 2.
For CC(C)(C)Nc1c(-c2ccc(O)cc2)nc2ccc(Cl)cn12 the results were ALR inh -7, HDAC3 inhib -1, GC-B act 0 and GC-A act 2.
Screening Cc1nn2c(=S)[nH]nc2[nH]c1=O returned ALR inh 95*, HDAC3 inhib 14, GC-B act 5 and GC-A act 5.
Screening c1csc(-c2nc3ccccn3c2NC2CCCCC2)c1 returned ALR inh 94*, HDAC3 inhib inconclusive, GC-B act -1 and GC-A act 4.
`Cc1cc(N2CCCC2)ccc1NC(=O)CN1C(=O)NC(C)(c2ccccc2)C1=O` (centres undefined) gave ALR inh 99*, HDAC3 inhib 3, GC-B act -6 and GC-A act 0.
Cc1ccc(/C=N/Nc2ccc(C(=O)O)cc2)s1 was read as ALR inh 99*, HDAC3 inhib 3, GC-B act -2 and GC-A act -1.
`CN(C)Cc1c(OC(=O)c2ccc(N)cc2)ccc2ccccc12` gave GC-B act 4 and GC-A act 0.
Cc1nc2ccc(Cl)cc2c(-c2ccccc2F)c1CC(=O)O was read as GC-B act 2 and GC-A act 5.
`Oc1ccccc1CNc1nc2ccccc2n1CCN1CCCCC1` gave ALR inh 96*, HDAC3 inhib -1, GC-B act -21 and GC-A act -29.
Cc1c(NC(=O)NCc2ccccc2)c(=O)n(-c2ccccc2)n1C was read as ALR inh -5, HDAC3 inhib 1, GC-B act 4 and GC-A act 4.
`O=S(=O)(Nc1cccc(-n2cnnn2)c1)c1ccccc1C(F)(F)F` gave ALR inh 56, HDAC3 inhib -2, GC-B act 1 and GC-A act 2.
COc1ccc(C(CNC(=O)C(C)(C)Oc2ccc(Cl)cc2)N2CCOCC2)cc1 (centres undefined) was read as GC-B act -9 and GC-A act -12.
For Cc1ccc(-c2nc(COC(=O)C3=NN(c4ccccc4)C(=O)CC3)cs2)cc1 the results were ALR inh 99*, HDAC3 inhib 7, GC-B act 1 and GC-A act 4.
`COc1ccc(/C=N/Nc2ccc(C(=O)O)cc2)cc1Br` gave ALR inh 99*, HDAC3 inhib 4, GC-B act -8 and GC-A act 0.
